Data: the OligoGym collection

target: ATG13; assay: pooled miR-30 sensor sort-seq; sequence = guide strand; conditions: shRNA
Further: reference of the scale not given here.

Row | Sequence | sensor-assay potency score (higher = more potent)
1 | AAATTTAATAAACTTGTCCAGG | -1.15
2 | TTGCTAAGTTGAACCAATCTGA | 0.054
3 | TATCATAACAAAGTCATCATGG | 0.359
4 | TTTATCACACTTTTCATTCATT | -0.513
5 | TTGAGAGTCTTCTACAGACGGG | -0.452
6 | TTGGAGAAGATGATGAACGAGT | 0.0356
7 | TTGATTTCTTTATCACACTTTT | -0.851
8 | TTCAGCAGCAATGACAGTCTGT | 0.524
9 | TGACAGTCTGTTGTACACCGTG | -0.356
10 | TTCAAGACACCATATTTCCAGC | -0.751
11 | TTCAGTATCCTCACTACTGGAG | -0.0842

target: ATG16L1; assay: as above; conditions: shRNA

Row | Sequence | sensor-assay potency score (higher = more potent)
12 | TTTCTTGTGTAATTCAGTCAGT | -0.093
13 | TTTCTTGTAGCTGATTGTCATT | -1.43
14 | TTGCAAAATCATTTGAAGCTGC | 0.00437
15 | TATCATTGCAACTGGATCCTGC | 0.235
16 | TTCCCTGTGAGCACACTCCAGA | -0.634
17 | ATGAGTATCCACATTGTCCTGG | -0.348
18 | TTGTAGCTGATTGTCATTCCAT | -0.0295
